# Source: the supplement of paper PMC8728848
# The entries come from a sample that favours the strongest signals as a whole.
# B1: MUC1-SEA-mFcIgG2a (Homo sapiens), P15941 (SEA domain only) (protein)
# chain: DAAQPARRAVRSSSELTSEQKLISEEDLSRLVHNGTSARATTTPASKSTPFSIPSHHSDTPTTLASHSTKTDASSTHHSTVPPLTSSNHSTSPQLSTGVSFFFLSFHISNLQFNSSLEDPSTDYYQELQRDISEMFLQIYKQGGFLGLSNIKFRPGSVVVQLTLAFREGTINVHDVETQFNQYKTEAASRYNLTISDASVSDVPFPFSAQSGSDDDDKALEPRGPTIKPCPPCKCPAPNLLGGPSVFIFPPKIKDVLMISLSPIVTCVVVDVSEDDPDVQISWFVNNVEVHTAQTQTHREDYNSTLRVVSALPIQHQDWMSGKEFKCKVNNKDLPAPIERTISKPKGSVRAPQVYVLPPPEEEMTKKQVTLTCMVTDFMPEDIYVEWTNNGKTELNYKNTEPVLDSDGSYFMYSKLRVEKKNWVERNSYSCSVVHEGLHNHHTTKSFSRTPGKHHHHH
# Legend:
# Assay in all cases: glycan array binding signal (z-score within array); higher = stronger binding
# Conditions in all cases: glycan notation: IUPAC condensed, linker removed
# Fuc(a1-2)Gal = biological target: Fuc(a1-2)Gal
# Method in brief: (§1)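 Negative Z-scores can be read as non-binding. The Z-score is calculated within each array and then averaged across arrays of one protein sequence at different concentrations or buffers and across linkers. Arrays, 3228 in all, were curated from the Consortium for Functional Glycomics database and kept only where the protein sequence was available.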
# Fuc(a1-2)Gal(b1-3)GalNAc = biological target: Fuc(a1-2)Gal(b1-3)GalNAc
# Method in brief: as §1
# [1] = biological target: Fuc(a1-2)Gal(b1-3)GalNAc(b1-3)Gal
# Method in brief: as §1
# Fuc(a1-2)Gal(b1-3)GlcNAc = biological target: Fuc(a1-2)Gal(b1-3)GlcNAc
# Method in brief: as §1
# Fuc(a1-2)Gal(b1-4)Glc = biological target: Fuc(a1-2)Gal(b1-4)Glc
# Method in brief: as §1
# [2] = biological target: Fuc(a1-2)Gal6S(b1-4)Glc6S
# Method in brief: as §1
# Fuc(a1-2)[Gal(a1-3)]Gal = biological target: Fuc(a1-2)[Gal(a1-3)]Gal
# Method in brief: as §1
# [3] = biological target: Fuc(a1-2)[GalNAc(b1-3)]Gal
# Method in brief: as §1
# [4] = biological target: Fuc(a1-3)[Gal(b1-4)]GlcNAc
# Method in brief: as §1
# [5] = biological target: Fuc(a1-3)[Gal(b1-4)]GlcNAc(b1-2)Man(a1-6)[Gal(b1-4)GlcNAc(b1-2)Man(a1-3)]Man(b1-4)GlcNAc(b1-4)GlcNAc
# Method in brief: as §1
# [6] = biological target: Fuc(a1-3)[Gal(b1-4)]GlcNAc(b1-4)Gal(b1-4)[Fuc(a1-3)]GlcNAc(b1-4)Gal(b1-4)[Fuc(a1-3)]GlcNAc
# Method in brief: as §1
# [7] = biological target: Fuc(a1-3)[Gal3S(b1-4)]GlcNAc6S
# Method in brief: as §1
# [8] = biological target: Gal(b1-4)GlcNAc(b1-6)Gal(b1-4)GlcNAc(b1-6)GalNAc
# Method in brief: as §1
# [9] = biological target: Gal3S(b1-3)[Fuc(a1-4)]GlcNAc
# Method in brief: as §1
# Gal3S(b1-4)Glc6S = biological target: Gal3S(b1-4)Glc6S
# Method in brief: as §1
# Gal3S6S(b1-4)GlcNAc6S = biological target: Gal3S6S(b1-4)GlcNAc6S
# Method in brief: as §1
# Gal4S6S(b1-4)GlcNAc = biological target: Gal4S6S(b1-4)GlcNAc
# Method in brief: as §1
# Gal6S(b1-4)Glc6S = biological target: Gal6S(b1-4)Glc6S
# Method in brief: as §1
# [10] = biological target: GlcNAc(a1-6)Gal(b1-4)GlcNAc
# Method in brief: as §1
# GlcNAc(b1-3)Gal = biological target: GlcNAc(b1-3)Gal
# Method in brief: as §1
# [11] = biological target: GlcNAc(b1-4)Gal(b1-4)GlcNAc
# Method in brief: as §1
# [12] = biological target: GlcNAc(b1-4)[GlcNAc(b1-6)]GalNAc
# Method in brief: as §1
# [13] = biological target: Man(a1-2)Man(a1-3)[Man(a1-6)]Man(a1-6)[Man(a1-2)Man(a1-3)]Man(b1-4)GlcNAc(b1-4)GlcNAc
# Method in brief: as §1
# [14] = biological target: Man(a1-3)[Man(a1-6)]Man(b1-4)GlcNAc(b1-4)GlcNAc
# Method in brief: as §1
# Man(a1-6)Man = biological target: Man(a1-6)Man
# Method in brief: as §1
# [15] = biological target: Neu5Ac(a2-6)Gal(b1-4)GlcNAc(b1-2)Man(a1-3)[Gal(b1-4)GlcNAc(b1-2)Man(a1-6)]Man(b1-4)GlcNAc(b1-4)GlcNAc
# Method in brief: as §1
# [16] = biological target: Neu5Ac(a2-6)Gal(b1-4)GlcNAc(b1-3)Gal(b1-4)GlcNAc
# Method in brief: as §1
# [17] = biological target: Neu5Ac(a2-8)Neu5Ac(a2-3)[GalNAc(b1-4)]Gal(b1-4)Glc
# Method in brief: as §1
binder,measurement,setting,value
B1,glycan array binding signal (z-score),Fuc(a1-2)Gal,-0.228
same,glycan array binding signal (z-score),Fuc(a1-2)Gal(b1-3)GalNAc,-0.514
same,glycan array binding signal (z-score),[1],7.39
same,glycan array binding signal (z-score),Fuc(a1-2)Gal(b1-3)GlcNAc,0.04
same,glycan array binding signal (z-score),Fuc(a1-2)Gal(b1-4)Glc,0.163
same,glycan array binding signal (z-score),[2],1.99
same,glycan array binding signal (z-score),Fuc(a1-2)[Gal(a1-3)]Gal,0.424
same,glycan array binding signal (z-score),[3],-0.373
same,glycan array binding signal (z-score),[4],0.485
same,glycan array binding signal (z-score),[5],-0.32
same,glycan array binding signal (z-score),[6],-0.045
same,glycan array binding signal (z-score),[7],1.11
same,glycan array binding signal (z-score),[8],-0.381
same,glycan array binding signal (z-score),[9],-0.332
same,glycan array binding signal (z-score),Gal3S(b1-4)Glc6S,2.09
same,glycan array binding signal (z-score),Gal3S6S(b1-4)GlcNAc6S,3.49
same,glycan array binding signal (z-score),Gal4S6S(b1-4)GlcNAc,0.978
same,glycan array binding signal (z-score),Gal6S(b1-4)Glc6S,2.14
same,glycan array binding signal (z-score),[10],-0.14
same,glycan array binding signal (z-score),GlcNAc(b1-3)Gal,-0.151
same,glycan array binding signal (z-score),[11],-0.565
same,glycan array binding signal (z-score),[12],-0.223
same,glycan array binding signal (z-score),[13],-0.266
same,glycan array binding signal (z-score),[14],-0.235
same,glycan array binding signal (z-score),Man(a1-6)Man,-0.113
same,glycan array binding signal (z-score),[15],-0.245
same,glycan array binding signal (z-score),[16],-0.465
same,glycan array binding signal (z-score),[17],-0.453
